Our source for the Potency and outcome values is PubChem BioAssay (Tox21).

Experiment [1] in a line: qHTS assay to identify small molecule agonists of the progesterone receptor (PR) signaling pathway - cell viability counter screen (AID 1346799; calls by dose curve; note: nearly all actives have a fitted effect of over 45% in size; note: potency is the fitted concentration of half-maximal effect). An outline of the steps: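 PR-UAS-bla HEK293T cells, 3,000 per well in medium with 2% charcoal-stripped FBS, were preincubated 6 hr at 37C, then exposed to compounds for 16 hr; viability was read as CellTiter-Glo luminescence after 30 min at room temperature.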

A short description of experiment [2]: qHTS assay to identify small molecule antagonists of the TGF-beta/Smad signaling pathway - cell viability counter screen (AID 1346824). Note: nearly all actives have a fitted effect of over 50% in size. A digest of the protocol:
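SBE-bla HEK 293T cells were plated overnight at 37 C, then given compounds in DMSO plus TGF-beta1 (added as 0.25 ng/mL solution) for 5 hr. After the bla read, CellTiter-Glo was added to the same wells and luminescence read after 30 min at room temperature.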

A short description of experiment [3]: qHTS assay to identify small molecule agonists of the TGF-beta/Smad signaling pathway - cell viability counter screen (AID 1346829). Note: top concentration of the series differs between compounds; nearly all actives have a fitted effect of over 45% in size. An outline of the steps: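 CellTiter-Glo luminescence readout; SBE-bla HEK 293T cells, overnight plating, compound 5 hr at 37 C/5% CO2, then bla substrate 2 hr RT, then CellTiter-Glo 30 min RT.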
(In general: Quantitative high-throughput screening tests each substance at several concentrations.)

Experiment [4] can be described thus: qHTS assay to identify small molecule agonists of the TGF-beta/Smad signaling pathway (AID 1346859; active = well fitted activation curve with a large enough effect in the signal ratio in the repeat runs, not every such curve was filed as active; the % refers to the signal ratio; note: potency is the fitted concentration of half-maximal effect; for activation: series mostly up to about 77 µM). An outline of the steps: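 HEK 293T cells stably carrying a beta-lactamase reporter driven by the Smad binding element were seeded overnight, exposed to DMSO-dissolved compounds for 5 hr at 37 C, 5% CO2, then loaded with FRET substrate for 2 hr at room temperature.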

Experiment [5] deals with Thyrotropin-releasing hormone receptor (Homo sapiens) (UniProt P34981). As to the kind of experiment: qHTS assay to identify small molecule agonists of the thyrotropin-releasing hormone receptor (TRHR) signaling pathway (AID 1346891; calls by dose curve; note: series mostly up to about 58 µM). A digest of the protocol: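 TRHR-expressing HEK293 cells were plated 18 h at 37 °C/5% CO2, loaded with calcium dye 2 h at 37 °C, then given compound in DMSO; fluorescence was read kinetically for 3 min at 1 s intervals.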
Chain of Thyrotropin-releasing hormone receptor (Homo sapiens) (P34981 whole entry, looked up): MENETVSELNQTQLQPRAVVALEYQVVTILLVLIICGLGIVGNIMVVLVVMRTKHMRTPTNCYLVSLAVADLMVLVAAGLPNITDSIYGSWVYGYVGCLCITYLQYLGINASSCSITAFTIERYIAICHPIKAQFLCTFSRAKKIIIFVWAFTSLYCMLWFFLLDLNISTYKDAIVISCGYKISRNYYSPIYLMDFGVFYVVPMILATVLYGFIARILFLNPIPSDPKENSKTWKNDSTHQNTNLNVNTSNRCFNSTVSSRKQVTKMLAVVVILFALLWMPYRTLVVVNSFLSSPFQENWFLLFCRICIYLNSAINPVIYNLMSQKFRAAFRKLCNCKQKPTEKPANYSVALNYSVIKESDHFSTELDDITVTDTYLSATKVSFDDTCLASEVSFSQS

The nature of experiment [6]: Caspase-3/7 induction in HepG2 cells by small molecules, qHTS assay (AID 1346978). Note: nearly all actives have a fitted effect of over 15% in size. A digest of the protocol: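 Wild-type HepG2 cells (2,000/well) were settled 5 h at 37 C, 5% CO2, then exposed to compounds in DMSO for 17 h. Caspase-3/7 activity was read by luminescence 30 min after adding Caspase-Glo 3/7 reagent at room temperature.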
The nature of experiment [7]: Caspase-3/7 induction in CHO-K1 cells by small molecules, qHTS cell viability counter screen (AID 1346979). Note: nearly all actives have a fitted effect of over 35% in size. Note: potency is the fitted concentration of half-maximal effect. A digest of the protocol:
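Wild-type CHO-K1 cells were seeded at 1,500 per well, rested 5hr at 37 C, then exposed to compounds in DMSO. After 16hr, CellTiter-Fluor reagent was added and fluorescence read 1hr later as the viability measure.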

The nature of experiment [8]: Caspase-3/7 induction in CHO-K1 cells by small molecules, qHTS assay (AID 1346980). Note: nearly all actives have a fitted effect of over 15% in size. An outline of the steps:
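Wild-type cells were seeded at 1,500 per well and settled 5 hr at 37 C, 5% CO2, then exposed to DMSO-dissolved compounds for 17 hr. Caspase-Glo 3/7 reagent was added, and luminescence was read after 30min at room temperature.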

Experiment [9] can be described thus: Human pregnane X receptor (PXR) small molecule agonists, qHTS cell viability counter screen (AID 1346977). Note: nearly all actives have a fitted effect of over 50% in size. A digest of the protocol:
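PXR-Luc HepG2 cells in medium with 5% charcoal-stripped FBS were pre-incubated 5hr, then exposed to compounds for 24hr at 37C. Viability was read in the same wells by CellTiter-Fluor fluorescence, reagent added after 23hr with a 1hr incubation.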

The target in experiment [10] is Thyrotropin-releasing hormone receptor (Homo sapiens) (UniProt P34981). Put plainly: qHTS assay to identify small molecule antagonists of the thyrotropin-releasing hormone receptor (TRHR) signaling pathway (AID 1346877; active = well fitted inhibition curve with a large enough effect in the repeat runs, not every such curve was filed as active; note: series mostly up to about 51 µM). A digest of the protocol: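 Kinetic fluorescence (3 min, 1 s resolution) following stimulation with TRH at 1 nM final; HEK293 cells bearing human TRHR; 5 min compound preincubation at RT; concentration-response over 15 points, triplicates.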

Molecules are shown by their SMILES. Several values for one entry are separate records, joined by “and”; a condition that tells them apart may be missing. Equal entries are not always repeated. Records with an inconclusive call do not appear. Some structures have more than one record in an assay (separate samples or runs), and their calls can disagree. Activity calls are given as the source filed them. Unless noted, calls come from the whole dose curve; as a rule, active = well fitted curve in the direction sought with a large enough effect in the repeat runs; inconclusive = weak or mixed curves; inactive = no such curve, though single readings can be large; an effect the other way counts as inactive or inconclusive.

For `Clc1ccc(Cl)cc1`, the Potency result in [1], in [2], in [4] and in [5] was “inactive” each time. The molecule was classed as inactive in experiment [3], in experiment [6] and in experiment [8]. Moreover, the Potency in experiment [7] is 2.17 µM (active).

For the molecule `CC(C)C1(C)N=C(c2nc3ccccc3cc2C(=O)O)NC1=O` (configuration not stated), the Potency result in [1], in experiment [2], in experiment [4], in experiment [5], in experiment [9] and in [7] was “inactive” each time. Moreover, the molecule was called inactive in experiment [3], in [6] and in [8].

In the case of `CC(C)C#N`, the Potency result in [1], in experiment [2], in experiment [4], in [5], in [9] and in experiment [7] was “inactive” throughout. Also, the molecule was classed as inactive in [3], in experiment [6] and in experiment [8].

Consider `NCCc1ccc(O)cc1`, for which the Potency in experiment [1] was 21.5 µM (active) and inactive. In addition, the Potency entry in [2], in experiment [4], in experiment [5], in experiment [9] and in experiment [7] was “inactive” in each case. Also, the result in experiment [3], in [6] and in [8] was inactive.

Turning to `c1ccc2c(c1)Oc1ccccc1O2`, the Potency result in experiment [1], in experiment [2], in experiment [4], in [9] and in experiment [7] was “inactive” in each case. Besides, the molecule was called inactive in experiment [3], in experiment [6] and in experiment [8].

`O=c1n(Cl)c(=O)n(Cl)c(=O)n1Cl`: the Potency entry in experiment [1], in experiment [2], in [4], in experiment [5], in [9] and in experiment [7] was “inactive” in each case. Besides, the molecule was called inactive in experiment [3], in experiment [6] and in [8].

With `CC(C)(Cl)Cl`, the Potency entry in experiment [1], in experiment [2], in experiment [4], in experiment [5], in [9] and in [7] was “inactive” throughout. In addition, the result in experiment [3], in [6] and in [8] was inactive.

With `O=Cc1cccc(Oc2ccccc2)c1`, the Potency entry in experiment [1], in [2], in [4], in [9] and in experiment [7] was “inactive” in each case. For the same molecule, the result in experiment [3], in [6] and in experiment [8] was inactive.

As for `CCC[CH2][Sn]([Cl])([Cl])[Cl]`, the Potency entry in [1], in experiment [2], in experiment [4], in experiment [5], in [9] and in [7] was “inactive” each time. In addition, the molecule was classed as inactive in experiment [3], in experiment [6] and in experiment [8].

On to `CC(Br)C(=O)O` (configuration not stated), for which the Potency entry in [1], in experiment [2], in experiment [4], in experiment [5], in [9] and in experiment [7] was “inactive” each time. The molecule was classed as inactive in experiment [3], in [6] and in experiment [8].

Turning to `Nc1ccc(Cc2ccc(N)cc2)cc1`, the Potency result in [1], in experiment [2], in experiment [4], in [9] and in [7] was “inactive” in each case. Moreover, the call in experiment [3], in [6] and in experiment [8] was inactive.

With `NCC(O)c1ccc(O)cc1` (configuration not stated), the Potency result in experiment [1], in experiment [2], in [4] and in experiment [7] was “inactive” each time. For the same molecule, the outcome in [3], in [10], in experiment [6] and in experiment [8] was inactive.

For `CCC12COCN1COC2`, the Potency entry in [1], in [2], in experiment [4], in experiment [9] and in experiment [7] was “inactive” in each case. Also, the call in [3], in experiment [6] and in experiment [8] was inactive.

As to `BrCCBr`, the Potency result in [1], in experiment [2], in experiment [4], in experiment [5] and in experiment [7] was “inactive” throughout. For the same molecule, the outcome in [3], in experiment [6] and in experiment [8] was inactive.

Consider `O=C1CCCN1`, for which the Potency result in experiment [1], in experiment [2], in experiment [9] and in experiment [7] was “inactive” in each case. Moreover, the result in experiment [3], in [6] and in experiment [8] was inactive. Besides, in experiment [4], the Potency was 55.5 µM (active) and inactive.

On to `CC(C)=C[C@@H]1[C@@H](C(=O)OCc2coc(Cc3ccccc3)c2)C1(C)C`, for which the Potency result in experiment [1], in experiment [2], in [4], in experiment [9] and in experiment [7] was “inactive” throughout. Further, the outcome in experiment [3], in [6] and in experiment [8] was inactive.

In the case of `Cn1cc(-c2ccccc2)c(=O)c(-c2cccc(C(F)(F)F)c2)c1`, the Potency result in experiment [1], in experiment [2], in [4], in experiment [5] and in experiment [9] was “inactive” throughout. Besides, the result in experiment [3], in experiment [6] and in [8] was inactive.

On to `O=c1[nH]c2ccccc2c(=O)o1`, for which the Potency entry in [1], in experiment [2], in experiment [4] and in [7] was “inactive” in each case. For the same molecule, the molecule was classed as inactive in experiment [3], in [10], in experiment [6] and in experiment [8].

For the molecule `c1ccc(-c2ccccc2)cc1`, the Potency result in experiment [1], in experiment [2], in [4], in [5], in experiment [9] and in [7] was “inactive” throughout. Further, the call in experiment [3], in experiment [6] and in [8] was inactive.

As for `CN(C)N=O`, the Potency entry in [1], in [2], in experiment [4], in [5] and in [7] was “inactive” throughout. The call in experiment [3], in experiment [6] and in [8] was inactive.

Take `CCC[N+](=O)[O-]`: the Potency in experiment [1] was 19 µM (active) and inactive. The Potency result in experiment [2], in [4], in experiment [9] and in [7] was “inactive” each time. In addition, the molecule was classed as inactive in experiment [3], in experiment [6] and in experiment [8].

As for `CCCCOC(=O)c1ccccc1C(=O)OCCCC`, the Potency entry in experiment [1], in experiment [2], in experiment [4], in experiment [9] and in [7] was “inactive” in each case. In addition, the molecule was classed as inactive in experiment [3], in [6] and in experiment [8].

With `O=c1ccc(=O)[nH][nH]1`, the Potency result in experiment [1], in experiment [2], in experiment [4] and in experiment [7] was “inactive” throughout. Besides, the outcome in [3], in [6] and in [8] was inactive.

For `O=S(=O)(c1ccc(Cl)cc1)c1cc(Cl)c(Cl)cc1Cl`, the Potency entry in [2], in [4], in experiment [5] and in [9] was “inactive” throughout. Moreover, the molecule was called inactive in [3], in experiment [10], in [6] and in experiment [8]. For the same molecule, the Potency in [7] is 54.4 µM (active) and 68.6 µM (active).

Turning to `CON(C)C(=O)Nc1ccc(Cl)c(Cl)c1`, the Potency entry in experiment [2] and in experiment [4] was “inactive” each time. Also, the molecule was classed as inactive in experiment [3], in [6] and in [8].

With `CCCCN(CCCC)SN(C)C(=O)Oc1cccc2c1OC(C)(C)C2`, the Potency result in experiment [1], in experiment [2] and in experiment [4] was “inactive” each time. Also, the molecule was called inactive in [3], in [6] and in experiment [8]. Besides, in [7], the Potency was 69.7 µM (active).

For the molecule `C[C@]12CC[C@H]3[C@@H](CC[C@@]45O[C@@H]4C(O)=C(C#N)C[C@]35C)[C@@H]1CC[C@@H]2O`, the Potency entry in [1], in experiment [2], in experiment [9] and in experiment [7] was “inactive” throughout. Further, the call in experiment [3], in experiment [6] and in [8] was inactive.

Turning to `CCCCN(CC)C(=O)SCCC`, the Potency result in experiment [1], in [2], in experiment [4], in experiment [9] and in experiment [7] was “inactive” in each case. Moreover, the molecule was called inactive in [3], in experiment [6] and in [8].
